Results: PubChem BioAssay AID651820 (National Center for Advancing Translational Sciences (NCATS), 2012)
Out of some 340,000 compounds screened, about 12,000 (3.5%) were called active. Where a call stands in place of a potency, no number is given. Another 18% or so got no clear call; they are omitted. This is one part of a sample in which actives are shown more often than they occur. Calls come from the whole dose curve; as a rule, active = well fitted inhibition curve with a large enough effect; inconclusive = small, poorly fitted or top-dose-only effect, or another doubt; inactive = no such curve, though single readings can be large or run the other way.

experiment: qHTS Assay for Inhibitors of Hepatitis C Virus (HCV); conditions: Huh7.5.1 HCVcc-Cre infection, luciferase reporter, 44 h; series mostly up to 41.8 µM
How it was run: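 1,000 cells/well; 4 h culture; + compound; + HCVcc-Cre (~0.5 moi); 44 h; luciferase substrate, RT 15 min; read 15 sec.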
Potency is the fitted concentration of half-maximal effect.

Row | Structure (SMILES) | Potency
1 | CNS(=O)(=O)c1cccc(C(=O)NC2CCCc3ccccc32)c1 (centres undefined) | inactive
2 | Cc1cccc(C(=O)NCCCN(C)CCCNC(=O)c2cccc(C)c2)c1 | inactive
3 | O=C(/C=C/c1ccccc1[N+](=O)[O-])OC1CCCCC1=O (centres undefined) | inactive
4 | O=C(CCCCCn1c(=S)[nH]c2cc3c(cc2c1=O)OCO3)N1CCN(c2ccc(F)cc2)CC1 | inactive
5 | CCC(=O)c1cc(F)ccc1OCC(=O)Nc1ccc2c(c1)OCCO2 | inactive
6 | COc1ccc(C(=O)Nc2cc(S(=O)(=O)N3CCCC3)ccc2Cl)cc1 | inactive
7 | Cc1ccc(N2CC(C(=O)Nc3ccc(S(=O)(=O)N4CCCC4)cc3)CC2=O)cc1C (centres undefined) | inactive
8 | Cc1c(C(=O)OCC(=O)N(CCC#N)c2ccccc2)oc2c1ccc1ccccc12 | 8.91 µM (active)
9 | CC(NS(=O)(=O)c1ccc(Br)cc1)C(=O)NCC1CCCO1 (centres undefined) | inactive
10 | OC(CNCC1CCCO1)Cn1c2ccc(Br)cc2c2cc(Br)ccc21 (centres undefined) | 35.5 µM (active)
11 | OCC1(CO)CC2(C1)CC(CO)(CO)C2 | inactive
12 | Cc1ccc(-c2cc(C(=O)N3CCC4(CC3)OCCO4)no2)cc1 | inactive
13 | CCCC(NCC(=O)Nc1ccccc1C(=O)NC1CC1)c1ccccc1 (centres undefined) | inactive
14 | CCN(C[C@H]1N[C@@](CC)(C(=O)OC)[C@H]2C(=O)N(Cc3ccccc3)C(=O)[C@@H]12)S(=O)(=O)c1ccccc1 | inactive
15 | Cc1ccc(S(=O)(=O)N2CCN(C(=O)c3ccc(-n4cncn4)c([N+](=O)[O-])c3)CC2)cc1 | inactive
16 | N#Cc1c(-c2ccccc2)nc(SCc2cccc(C(F)(F)F)c2)[nH]c1=O | inactive
17 | COc1ccc(C(=O)COC(=O)CN2C(=O)C3CC=CCC3C2=O)c(OC)c1 (centres undefined) | inactive
18 | O=S(=O)(Nc1ccc(O)c2ccccc12)c1ccc(OC(F)(F)F)cc1 | inactive
19 | Cn1nnnc1SCC(=O)Nc1cccc(S(=O)(=O)N2CCCCC2)c1 | inactive
20 | Cc1cc(C(F)(F)F)nn1-c1nc(-c2ccco2)cc(C(F)(F)F)n1 | inactive
21 | C/C(=N\NC(=S)Nc1ccc(C)cc1)c1cc2ccccc2o1 | 10 µM (active)
22 | O=C(NCCc1ccccc1)C1CCN(S(=O)(=O)c2ccc(Br)s2)CC1 | inactive
23 | CCOC(=O)/C=C/c1ccc(C(F)(F)F)cc1S(=O)(=O)NC(C)(C)C | inactive
24 | Cc1ccc2c(c1)C1CN(C)CCC1N2C(=S)Nc1ccc(Cl)cc1Cl (centres undefined) | 14.1 µM (active)
25 | COc1ccc(-n2nc(C(=O)NCC(=O)N3CCN(c4ccccc4OC)CC3)c3ccccc3c2=O)c(OC)c1 | inactive
26 | CSc1nnc(NC(=O)c2nc(S(=O)(=O)Cc3ccc(C)cc3)ncc2Cl)s1 | 12.6 µM (active)

Row | Structure (SMILES) | Potency
27 | CN(Cc1cccnc1)C(=O)c1cc(COc2ccc3ncccc3c2)on1 | 3.98 µM (active)
28 | Cc1cccc(NC(=S)N2CCC(C(=O)c3ccc(F)cc3)CC2)c1 | inactive
29 | CCc1cccc(NC(=O)C2CCCN(S(=O)(=O)c3ccc4[nH]c(=O)ccc4c3)C2)c1 (centres undefined) | inactive
30 | COc1ccc(S(=O)(=O)N2CCN(CC(=O)N3c4ccccc4CC3C)CC2)cc1OC (centres undefined) | inactive
31 | COc1ccc(OC)c(NC(=O)c2ccc3c(c2)C(=O)N(c2ccc(OC(C)=O)cc2)C3=O)c1 | inactive
32 | CC(=O)c1cccc(NC(=O)c2cc(C)nn2-c2ccccc2)c1 | inactive
33 | CCCCNC(=O)Cn1nc(C)c(S(=O)(=O)N2CCOCC2)c1C | inactive
34 | CCC(=O)c1ccc(OCC(=O)N(CC)CC2COc3ccccc3O2)cc1 (centres undefined) | inactive
35 | Cc1ccc(-n2nc3c(=O)n(C(C)C(=O)NCc4ccc5c(c4)OCO5)nc(C)c3c2C)cc1 (centres undefined) | 11.2 µM (active)
36 | Cc1cc(Nc2ccccc2)n(CCC#N)n1 | inactive
37 | O=C(Nc1ccccc1-c1nnn(CC(=O)N2CCN(c3ccccc3)CC2)n1)c1cccs1 | 12.6 µM (active)
38 | COc1ccccc1CN(C)C(=O)c1cc2ccccc2o1 | inactive
39 | C#CCOCCOCCOCCNc1nc(N2CCOCC2)nc(N2CCN(C(=O)[C@H](Cc3ccc(O)cc3)n3cc(CCO)nn3)CC2)n1 | inactive
40 | CC(=O)c1ccc(NC(=O)C(C)OC(=O)c2ccc(NS(=O)(=O)c3ccc4[nH]c(=O)[nH]c4c3)cc2)cc1 (centres undefined) | inactive
41 | CSc1nccc(NC(=O)c2ccc(C(C)(C)C)cc2)n1 | 1.78 µM (active)
42 | O=C(CN1CCN(C2CCS(=O)(=O)C2)CC1)N1N=C(c2ccc(Cl)cc2)CC1c1ccco1 (centres undefined) | inactive
43 | CN1CCN(c2ccc(NC(=O)c3cc(Cl)c4c(c3)OCCO4)cc2)CC1 | 10 µM (active)
44 | O=C(CNCc1cccs1)Nc1cc(S(=O)(=O)N2CCCC2)ccc1Cl | 10 µM (active)
45 | Brc1ccccc1/C=N/Nc1nc2ccccc2o1 | inactive
46 | COC(=O)COc1ccc(S(=O)(=O)Nc2ccc(NC(C)=O)cc2)cc1 | inactive
47 | CCOC(=O)CSc1nnc(-c2ccco2)n1C | inactive
48 | CCN(c1ccccc1)S(=O)(=O)c1ccc(C(=O)Nc2ccccc2OC)cc1 | inactive
49 | Cc1nn(Cc2ccccc2)c(C)c1C(=O)NCCN1C(=O)S/C(=C\c2ccc(F)cc2)C1=O | inactive
50 | Cc1cccc2sc(N(CCCN(C)C)C(=O)CCS(=O)(=O)c3ccccc3)nc12 | inactive
51 | O=C1NC(=O)C(CCc2ccccc2)(c2ccccc2)N1 (centres undefined) | inactive
52 | Cc1cc(C)n2nc(C(=O)OC(C)C(=O)c3cc(C)c(C)cc3C)nc2n1 (centres undefined) | inactive

Row | Structure (SMILES) | Potency
53 | CN(C)CCCCCN(C)Cc1cc2ccccc2o1 | 3.16 µM (active)
54 | O=C(OCc1cc(=O)n2ccsc2n1)C1(c2ccc(Cl)cc2)CC1 | inactive
55 | CCCCNC(=O)C(C)N(CCN(C)C)C(=O)CCCN1C(=O)NC(c2ccc(Cl)cc2)C(C(=O)OCc2ccccc2)=C1C (centres undefined) | 11.2 µM (active)
56 | Cc1ccc(-c2csc(NCCc3nc4cc(Cl)c(Cl)cc4n3CCOCCO)n2)cc1 | inactive
57 | CNc1nc(=O)n(C2CCCO2)cc1C (centres undefined) | inactive
58 | CCCCC[C@@H]1C=C(C(=O)O)[C@H](c2ccc(C#N)cc2)N1S(=O)(=O)c1ccc(C)cc1 | inactive
59 | CCCOc1ccc(N/C=C/C(=O)C(C)(C)C)cc1 | inactive
60 | CCn1c(SCC(=O)NCC2CCCO2)nc2ccccc21 (centres undefined) | inactive
61 | COc1ccccc1OCc1ccc(C(=O)NC(C)c2ccccc2)o1 (centres undefined) | 7.08 µM (active)
62 | CCOC(=O)c1c(NC(=S)Nc2ccccc2C)sc2c1CCC2 | inactive
63 | CCCCn1c(N)c(N(CC(C)C)C(=O)c2cnc(C)cn2)c(=O)[nH]c1=O | inactive
64 | Cc1ccc(S(=O)(=O)c2ccc(Oc3ccccc3)cc2)cc1 | inactive
65 | COc1ccc(CNC(=O)CN2C(=O)c3ccccc3S2(=O)=O)cc1 | inactive
66 | Cn1c(=O)c2c(nc(CN3CCOCC3)n2Cc2ccccc2)n(C)c1=O | inactive
67 | Cc1noc(C)c1NC(=O)Nc1ccc2c(c1)C(=O)N([C@H](C)CO)C[C@H](C)[C@@H](CN(C)C(=O)Nc1ccc(C(F)(F)F)cc1)O2 | 3.98 µM (active)
68 | CNCC[C@H](Oc1ccc(C(F)(F)F)cc1)c1ccccc1 | 3.98 µM (active)
69 | CCOc1ccc(NC(=O)COc2ccc(C(=O)NC3CCCc4ccccc43)cc2OC)cc1 (centres undefined) | inactive
70 | CCN([C@H](CO)C(C)C)S(=O)(=O)c1ccccc1Br | inactive
71 | CCn1c(COc2ccccc2)nnc1SCC(=O)Nc1ccc2c(c1)OCCO2 | inactive
72 | Cc1nc2ccc(N)nc2nc1C | inactive
73 | O=C(O)C1CCN(S(=O)(=O)N2CCOCC2)CC1 | 22.4 µM (active)
74 | COc1ccc(-c2nc3c(s2)CCc2onc(-c4ccc(Br)cc4)c2-3)cc1 | inactive
75 | CCOc1cc(/C=N/Nc2cc(C)nc3ccc(C)cc23)ccc1O | 10 µM (active)
76 | O=C(Nc1ccccc1Cl)/C(Cl)=C(\Cl)S(=O)c1ccccc1 (centres undefined) | 11.2 µM (active)
77 | CC(=O)c1c(C)[nH]c(C(=O)N2CCN(S(=O)(=O)c3ccc(F)c(F)c3)CC2)c1C | inactive
78 | O=C1N[C@@H](Cc2ccccc2)C(=O)N2[C@@H]3N(S(=O)(=O)c4ccc(F)cc4)c4ccccc4[C@]3(Br)C[C@@H]12 | inactive

Row | Structure (SMILES) | Potency
79 | CN(CC(=O)Nc1ccc(F)c(F)c1F)C(=O)C1CC(=O)N(C2CCCC2)C1 (centres undefined) | inactive
80 | Cc1cccc(N2CCN(Cc3nc(C4CC4)no3)CC2)n1 | inactive
81 | CC(C)(C)C(=O)CSc1ccc(S(=O)(=O)N2CCCC2)cn1 | inactive
82 | O=C(Nc1ccn(CCCNCc2ccc3[nH]ccc3c2)c(=O)n1)OCc1ccccc1 | inactive
83 | Cc1csc(NC(=O)C2=COCCO2)n1 | inactive
84 | S=C(Nc1cccc(Cl)c1)Nc1ccc2cn[nH]c2c1 | inactive
85 | COc1ccccc1N1CCN(C(=O)c2ccc(S(=O)(=O)N3CCCCC3)cc2)CC1 | inactive
86 | O=C(OCC(=O)N1CCCCCC1)c1ccc(Cl)nc1 | inactive
87 | Cc1cccc(Cn2c(N3CCN(c4ccccc4)CC3)nc3c2c(=O)n(C)c(=O)n3C)c1 | 14.1 µM (active)
88 | CC[C@]12c3[nH]c4cc(CCC(=O)N(C)C)ccc4c3CCN1C(=O)[C@@H](CC(=O)NCCCN(C)C)C[C@@H]2C(=O)N1CCN(C(=O)c2ccco2)CC1 | inactive
89 | CCOc1ccc2nc(N(CCN(C)C)C(=O)c3ccc4ccccc4c3)sc2c1 | inactive
90 | CNC(=O)c1cc2c(ccc3ccccc32)oc1=N | inactive
91 | CN1CCc2nc(SC(C(=O)O)c3ccccc3)c(C#N)c(-c3cccs3)c2C1 (centres undefined) | 10 µM (active)
92 | O=C(Cn1nnc(-c2ccccc2)n1)NC(=O)NC1CCCC1 | inactive
93 | O=C(Cc1ccc(Br)cc1)NCCc1ccccc1 | inactive
94 | COc1cc(/C=C/CNC[C@H]2O[C@@H](n3cnc(C(N)=O)n3)[C@H](O)[C@@H]2O)ccc1O | inactive
95 | CC(C)[C@@H](C(=O)OCC(=O)c1ccc2c(c1)NC(=O)CO2)N1C(=O)c2ccccc2C1=O | inactive
96 | COc1ccc(S(=O)(=O)NCCCCOc2ccc(Cl)cc2)cc1 | 25.1 µM (active)
97 | COc1ccc(S(=O)(=O)N(C)C[C@@H]2Oc3ccc(NS(=O)(=O)c4cn(C)cn4)cc3C(=O)N([C@@H](C)CO)C[C@@H]2C)cc1 | inactive
98 | CCOc1ccc(C(=O)CCC(=O)NC2=NCCS2)cc1 | inactive
99 | O=C1CN(C(=O)COC(=O)/C=C/c2ccc(F)cc2)c2ccccc2N1 | inactive
100 | Cc1nc(N)sc1-c1ccccc1 | inactive
101 | COc1ccc(C2(C)ON(c3ccccc3C(F)(F)F)C2=O)cc1 (centres undefined) | inactive
102 | COc1ccc(OCc2cccc(C(=O)N3CCCC3)c2)cc1 | inactive
103 | CN(C)CCNC(=O)/C(=C/c1cccc([N+](=O)[O-])c1)NC(=O)c1ccccc1 | inactive
104 | NS(=O)(=O)c1ccc(CNC(=S)NC(=O)c2ccco2)cc1 | inactive
